The results in this text go back to the supplement of paper PMC11732987, “Enantioselective OTUD7B fragment discovery through chemoproteomics screening and high-throughput optimisation” (Communications Chemistry, 2025).

Each structure is given as a SMILES string. Unmarked numbers belong to inactive results.

What all share (assay): log2 ratio of Biotin-Ahx-Ub-VS probe labelling (fragment/DMSO); higher = less target engagement (more negative = stronger competition), active = hit call of the paper (q ≤ 0.05, log2 ratio ≤ -1)
What all share (conditions): compound concentration: 200 uM; treatment time: 3 h

The target of one assay is USP34 (UniProt Q70CQ2). Summed up:
(§1)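 Global-median-normalised Spectronaut label-free quantities were compared by unpaired t-test, and values are average log2 ratios of fragment over vehicle. Only proteins with ≥2 unique peptides were used. HEK293T lysate (495 µg per sample) was treated in triplicate with fragment at 200 µM or vehicle for 3 h and then with Biotin-Ahx-Ub-VS at 0.5 µM final for 1 h. Labelled DUBs were then NeutrAvidin-enriched, digested with LysC and trypsin, and run by diaPASEF LC-MS/MS.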

A further assay has as its target T1, USP36 (UniProt Q9P275).
T1 sequence (whole entry): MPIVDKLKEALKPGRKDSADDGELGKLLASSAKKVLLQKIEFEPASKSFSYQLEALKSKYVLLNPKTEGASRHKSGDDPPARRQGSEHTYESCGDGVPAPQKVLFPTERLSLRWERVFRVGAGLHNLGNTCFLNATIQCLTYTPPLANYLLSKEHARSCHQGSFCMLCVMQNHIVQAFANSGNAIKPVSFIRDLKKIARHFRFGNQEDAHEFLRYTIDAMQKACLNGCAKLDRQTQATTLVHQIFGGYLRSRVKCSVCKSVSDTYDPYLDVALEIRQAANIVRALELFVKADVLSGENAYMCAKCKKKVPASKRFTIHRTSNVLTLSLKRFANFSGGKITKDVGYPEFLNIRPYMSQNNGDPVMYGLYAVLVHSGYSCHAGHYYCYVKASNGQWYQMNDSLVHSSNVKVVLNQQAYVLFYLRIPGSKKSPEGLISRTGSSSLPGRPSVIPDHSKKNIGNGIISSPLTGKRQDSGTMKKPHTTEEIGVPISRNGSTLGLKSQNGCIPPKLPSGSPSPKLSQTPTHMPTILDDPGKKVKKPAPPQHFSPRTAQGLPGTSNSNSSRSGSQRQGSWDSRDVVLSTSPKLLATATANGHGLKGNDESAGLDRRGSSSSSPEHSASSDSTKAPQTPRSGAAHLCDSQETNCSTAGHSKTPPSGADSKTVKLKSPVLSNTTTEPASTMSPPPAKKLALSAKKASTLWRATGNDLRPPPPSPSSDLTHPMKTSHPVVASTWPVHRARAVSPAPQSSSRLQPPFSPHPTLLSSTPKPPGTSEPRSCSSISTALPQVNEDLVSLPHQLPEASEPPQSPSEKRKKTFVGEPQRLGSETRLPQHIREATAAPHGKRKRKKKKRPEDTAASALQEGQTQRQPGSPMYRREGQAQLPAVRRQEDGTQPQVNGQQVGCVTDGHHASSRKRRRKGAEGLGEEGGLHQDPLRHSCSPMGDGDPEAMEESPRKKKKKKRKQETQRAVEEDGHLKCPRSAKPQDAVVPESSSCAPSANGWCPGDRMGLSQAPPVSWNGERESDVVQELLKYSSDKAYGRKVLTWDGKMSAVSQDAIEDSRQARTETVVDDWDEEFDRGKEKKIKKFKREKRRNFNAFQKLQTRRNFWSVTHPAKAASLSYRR
An outline of the steps:
as §1

For another assay, the target named is T2, USP38 (UniProt Q8NB14).
T2 sequence (whole entry): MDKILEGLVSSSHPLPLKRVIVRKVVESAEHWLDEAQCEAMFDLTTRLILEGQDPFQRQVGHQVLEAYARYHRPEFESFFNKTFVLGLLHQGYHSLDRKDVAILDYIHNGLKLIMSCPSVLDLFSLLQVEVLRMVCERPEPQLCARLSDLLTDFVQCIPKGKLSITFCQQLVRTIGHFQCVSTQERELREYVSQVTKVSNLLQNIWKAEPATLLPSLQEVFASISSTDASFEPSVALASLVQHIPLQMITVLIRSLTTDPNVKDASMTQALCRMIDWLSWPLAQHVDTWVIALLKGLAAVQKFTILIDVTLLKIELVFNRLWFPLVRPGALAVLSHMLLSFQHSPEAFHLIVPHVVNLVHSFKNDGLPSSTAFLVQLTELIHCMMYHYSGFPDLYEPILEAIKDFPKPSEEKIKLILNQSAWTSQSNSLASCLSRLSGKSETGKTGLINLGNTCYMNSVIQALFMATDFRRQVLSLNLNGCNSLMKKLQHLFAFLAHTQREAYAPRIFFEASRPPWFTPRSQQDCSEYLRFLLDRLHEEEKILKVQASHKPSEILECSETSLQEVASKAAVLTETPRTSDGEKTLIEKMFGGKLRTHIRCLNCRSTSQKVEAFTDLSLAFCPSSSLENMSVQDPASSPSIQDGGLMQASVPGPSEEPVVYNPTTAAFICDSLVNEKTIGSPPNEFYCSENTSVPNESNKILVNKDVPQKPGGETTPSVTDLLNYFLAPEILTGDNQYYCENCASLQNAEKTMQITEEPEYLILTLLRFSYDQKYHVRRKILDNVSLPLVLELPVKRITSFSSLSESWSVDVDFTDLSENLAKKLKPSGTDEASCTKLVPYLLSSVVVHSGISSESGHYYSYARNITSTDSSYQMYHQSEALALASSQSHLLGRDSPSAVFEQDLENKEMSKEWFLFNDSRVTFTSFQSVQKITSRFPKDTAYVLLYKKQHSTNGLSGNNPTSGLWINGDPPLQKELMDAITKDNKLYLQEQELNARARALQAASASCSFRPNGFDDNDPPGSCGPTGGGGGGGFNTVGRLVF
An outline of the steps: as §1

A further assay has as its target T3, USP39 (UniProt Q53GS9).
T3 sequence (whole entry): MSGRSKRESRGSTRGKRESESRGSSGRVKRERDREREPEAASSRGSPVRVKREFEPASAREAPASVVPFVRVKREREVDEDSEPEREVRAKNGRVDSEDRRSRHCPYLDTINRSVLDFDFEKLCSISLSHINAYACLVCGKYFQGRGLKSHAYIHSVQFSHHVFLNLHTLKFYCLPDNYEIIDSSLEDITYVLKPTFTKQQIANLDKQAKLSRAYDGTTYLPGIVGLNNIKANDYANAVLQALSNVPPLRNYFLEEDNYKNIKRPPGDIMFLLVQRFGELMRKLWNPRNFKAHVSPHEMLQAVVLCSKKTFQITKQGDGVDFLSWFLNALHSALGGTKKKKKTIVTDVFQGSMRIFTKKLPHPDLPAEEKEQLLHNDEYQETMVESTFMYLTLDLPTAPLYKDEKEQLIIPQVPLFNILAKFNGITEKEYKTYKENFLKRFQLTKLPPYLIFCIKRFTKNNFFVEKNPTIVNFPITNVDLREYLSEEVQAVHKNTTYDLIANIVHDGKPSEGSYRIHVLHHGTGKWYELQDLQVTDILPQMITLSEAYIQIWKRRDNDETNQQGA
An outline of the steps: as §1

Another assay addresses T4, USP4 (UniProt Q13107).
T4 sequence (whole entry): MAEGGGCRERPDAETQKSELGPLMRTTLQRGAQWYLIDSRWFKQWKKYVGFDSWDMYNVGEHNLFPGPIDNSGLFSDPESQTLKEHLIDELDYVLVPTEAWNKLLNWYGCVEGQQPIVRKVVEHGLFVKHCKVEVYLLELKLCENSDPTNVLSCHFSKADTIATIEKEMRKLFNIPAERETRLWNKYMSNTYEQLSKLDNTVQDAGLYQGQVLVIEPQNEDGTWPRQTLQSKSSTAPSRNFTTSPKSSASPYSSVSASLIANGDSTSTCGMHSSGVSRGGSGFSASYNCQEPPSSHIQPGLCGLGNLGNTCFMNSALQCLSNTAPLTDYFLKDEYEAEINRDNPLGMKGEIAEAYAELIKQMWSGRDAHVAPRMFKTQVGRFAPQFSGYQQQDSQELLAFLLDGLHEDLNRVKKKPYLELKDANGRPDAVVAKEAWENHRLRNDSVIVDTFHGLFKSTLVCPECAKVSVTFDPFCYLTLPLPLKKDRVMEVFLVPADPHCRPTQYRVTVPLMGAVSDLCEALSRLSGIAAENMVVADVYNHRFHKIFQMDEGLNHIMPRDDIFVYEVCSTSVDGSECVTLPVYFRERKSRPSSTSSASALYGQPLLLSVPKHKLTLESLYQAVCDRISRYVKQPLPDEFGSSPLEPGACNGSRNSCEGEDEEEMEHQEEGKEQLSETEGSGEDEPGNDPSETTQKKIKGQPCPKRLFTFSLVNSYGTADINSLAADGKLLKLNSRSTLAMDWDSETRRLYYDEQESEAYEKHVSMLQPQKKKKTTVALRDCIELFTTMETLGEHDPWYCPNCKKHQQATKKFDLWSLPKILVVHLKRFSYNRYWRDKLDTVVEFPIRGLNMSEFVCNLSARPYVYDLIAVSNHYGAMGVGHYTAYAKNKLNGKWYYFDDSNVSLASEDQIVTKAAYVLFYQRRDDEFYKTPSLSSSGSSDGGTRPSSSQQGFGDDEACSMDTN
An outline of the steps: as §1

Sequence of USP34 (Q70CQ2 whole entry, the tested form may be a part): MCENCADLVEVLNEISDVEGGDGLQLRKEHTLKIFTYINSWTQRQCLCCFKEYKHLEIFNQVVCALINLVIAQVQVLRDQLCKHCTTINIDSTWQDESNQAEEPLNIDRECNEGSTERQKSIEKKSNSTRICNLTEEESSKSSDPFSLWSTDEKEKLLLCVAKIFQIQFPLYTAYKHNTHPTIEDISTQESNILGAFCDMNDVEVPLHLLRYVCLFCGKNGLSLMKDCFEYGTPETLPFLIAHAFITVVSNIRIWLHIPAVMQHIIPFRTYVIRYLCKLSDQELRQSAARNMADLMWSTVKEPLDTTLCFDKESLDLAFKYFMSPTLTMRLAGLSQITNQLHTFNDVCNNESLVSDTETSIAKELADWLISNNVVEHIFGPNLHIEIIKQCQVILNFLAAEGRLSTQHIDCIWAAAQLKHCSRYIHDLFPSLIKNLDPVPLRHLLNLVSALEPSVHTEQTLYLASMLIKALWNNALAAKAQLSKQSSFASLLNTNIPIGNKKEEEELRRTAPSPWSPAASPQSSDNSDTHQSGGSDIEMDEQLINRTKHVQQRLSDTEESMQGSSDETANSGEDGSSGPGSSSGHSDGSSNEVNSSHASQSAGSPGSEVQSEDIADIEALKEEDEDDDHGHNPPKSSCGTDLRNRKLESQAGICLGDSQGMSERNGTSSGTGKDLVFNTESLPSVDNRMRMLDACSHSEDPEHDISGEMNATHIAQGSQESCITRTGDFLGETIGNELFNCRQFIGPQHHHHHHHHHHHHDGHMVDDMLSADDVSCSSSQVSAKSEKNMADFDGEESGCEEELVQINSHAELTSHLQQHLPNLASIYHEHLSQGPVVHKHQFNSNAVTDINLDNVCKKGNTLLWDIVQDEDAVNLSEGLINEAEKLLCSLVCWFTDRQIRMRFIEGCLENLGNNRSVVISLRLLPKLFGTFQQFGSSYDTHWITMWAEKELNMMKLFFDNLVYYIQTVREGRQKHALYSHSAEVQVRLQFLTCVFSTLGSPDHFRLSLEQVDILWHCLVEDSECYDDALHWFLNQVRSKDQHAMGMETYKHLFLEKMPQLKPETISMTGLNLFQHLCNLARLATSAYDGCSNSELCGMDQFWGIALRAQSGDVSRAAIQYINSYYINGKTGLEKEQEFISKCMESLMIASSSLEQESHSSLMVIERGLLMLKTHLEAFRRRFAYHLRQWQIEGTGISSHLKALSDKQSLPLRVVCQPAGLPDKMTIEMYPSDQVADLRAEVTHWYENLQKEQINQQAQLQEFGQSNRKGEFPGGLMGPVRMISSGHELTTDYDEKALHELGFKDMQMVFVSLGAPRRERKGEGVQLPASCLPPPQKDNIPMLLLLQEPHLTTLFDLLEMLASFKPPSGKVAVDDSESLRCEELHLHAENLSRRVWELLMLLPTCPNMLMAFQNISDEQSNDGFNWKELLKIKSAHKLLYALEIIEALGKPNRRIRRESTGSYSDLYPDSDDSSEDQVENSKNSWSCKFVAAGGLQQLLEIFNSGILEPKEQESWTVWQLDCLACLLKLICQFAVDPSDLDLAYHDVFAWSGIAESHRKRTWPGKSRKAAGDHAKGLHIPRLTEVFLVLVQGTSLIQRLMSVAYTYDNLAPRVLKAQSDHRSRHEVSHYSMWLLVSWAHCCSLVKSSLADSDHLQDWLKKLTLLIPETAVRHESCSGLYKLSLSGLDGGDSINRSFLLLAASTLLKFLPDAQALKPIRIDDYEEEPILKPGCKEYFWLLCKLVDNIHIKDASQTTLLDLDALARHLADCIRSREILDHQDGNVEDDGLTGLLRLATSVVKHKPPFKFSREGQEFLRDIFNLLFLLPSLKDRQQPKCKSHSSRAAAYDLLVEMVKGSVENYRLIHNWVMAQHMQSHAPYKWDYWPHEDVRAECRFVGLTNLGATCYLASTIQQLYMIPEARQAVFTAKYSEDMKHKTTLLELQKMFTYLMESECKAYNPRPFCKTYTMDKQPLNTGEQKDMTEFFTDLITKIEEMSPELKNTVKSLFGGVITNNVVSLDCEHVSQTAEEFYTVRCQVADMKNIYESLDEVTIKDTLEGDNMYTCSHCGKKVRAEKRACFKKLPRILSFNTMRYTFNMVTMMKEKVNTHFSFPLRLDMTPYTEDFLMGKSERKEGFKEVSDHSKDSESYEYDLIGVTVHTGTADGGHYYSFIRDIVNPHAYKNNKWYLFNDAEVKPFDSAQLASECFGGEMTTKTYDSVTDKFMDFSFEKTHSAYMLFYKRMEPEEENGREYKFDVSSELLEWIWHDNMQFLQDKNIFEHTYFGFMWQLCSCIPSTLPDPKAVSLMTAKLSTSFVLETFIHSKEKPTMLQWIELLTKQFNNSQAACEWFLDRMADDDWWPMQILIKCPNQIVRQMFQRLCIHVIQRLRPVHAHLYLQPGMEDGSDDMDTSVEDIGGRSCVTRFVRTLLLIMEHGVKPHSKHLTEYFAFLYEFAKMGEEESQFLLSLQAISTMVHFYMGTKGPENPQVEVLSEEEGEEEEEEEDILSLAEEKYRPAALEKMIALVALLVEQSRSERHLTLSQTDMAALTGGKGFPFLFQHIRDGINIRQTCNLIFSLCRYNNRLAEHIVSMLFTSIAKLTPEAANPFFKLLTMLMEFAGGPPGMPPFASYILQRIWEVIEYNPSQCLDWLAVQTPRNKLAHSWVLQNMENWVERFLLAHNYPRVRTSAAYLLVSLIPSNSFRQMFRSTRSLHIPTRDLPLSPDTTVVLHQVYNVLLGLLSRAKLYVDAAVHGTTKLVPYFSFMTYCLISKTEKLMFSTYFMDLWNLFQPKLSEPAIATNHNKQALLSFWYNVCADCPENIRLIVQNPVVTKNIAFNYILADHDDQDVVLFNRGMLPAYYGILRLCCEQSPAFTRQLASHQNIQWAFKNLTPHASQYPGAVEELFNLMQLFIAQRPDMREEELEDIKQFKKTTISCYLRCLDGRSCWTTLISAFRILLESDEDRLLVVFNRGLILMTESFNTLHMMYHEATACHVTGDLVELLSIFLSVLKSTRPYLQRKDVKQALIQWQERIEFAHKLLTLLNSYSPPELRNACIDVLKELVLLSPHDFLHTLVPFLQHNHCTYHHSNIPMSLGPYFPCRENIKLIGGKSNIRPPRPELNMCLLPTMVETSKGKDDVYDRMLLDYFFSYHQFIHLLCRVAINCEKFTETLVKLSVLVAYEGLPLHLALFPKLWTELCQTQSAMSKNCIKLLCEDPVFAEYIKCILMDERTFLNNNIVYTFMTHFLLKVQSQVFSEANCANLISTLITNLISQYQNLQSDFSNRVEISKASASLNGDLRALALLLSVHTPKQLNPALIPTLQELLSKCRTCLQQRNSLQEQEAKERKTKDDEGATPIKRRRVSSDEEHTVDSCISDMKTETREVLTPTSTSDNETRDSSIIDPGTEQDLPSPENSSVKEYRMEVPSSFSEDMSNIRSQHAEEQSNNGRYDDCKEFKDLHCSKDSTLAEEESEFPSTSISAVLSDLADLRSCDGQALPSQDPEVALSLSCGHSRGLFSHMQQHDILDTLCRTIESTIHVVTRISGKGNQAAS

On to `O=C(CCl)N1CC=C(c2c[nH]c3ccccc23)CC1`, for which the “log2 ratio of Biotin-Ahx-Ub-VS probe labelling” value in the assay with USP34 was -0.9; in the assay with USP36, 0.0858; in the assay with USP38, -0.476; with USP39 it was 0.536; with USP4 it was -1.2 (active).
